Prx2 Sm inh: blocks S. mansoni peroxiredoxin 2 enzymatic activity; S. mansoni Prx2 activity coupled to TGR/GSH (TGR is thioredoxin glutathione reductase), NADPH fluorescence loss, qHTS; Potency, µM; 65,000 tested, 0.07% active
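Prx2 inhibition was measured as reduced NADPH consumption when electrons flowed from NADPH through TGR and glutathione to Prx2 and H2O2. Plates were read kinetically over 8 min; enzyme reagents were held at 4 deg C during dispensing.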
AmpC inh no det: AmpC beta-lactamase inhibition, detergent-free assay | AmpC nitrocefin hydrolysis, absorbance 480 nm, no detergent | Potency, µM (series often up to 28.7 µM) | 71,000 tested, 1.8% active
Target sequence (P00811 whole entry, looked up): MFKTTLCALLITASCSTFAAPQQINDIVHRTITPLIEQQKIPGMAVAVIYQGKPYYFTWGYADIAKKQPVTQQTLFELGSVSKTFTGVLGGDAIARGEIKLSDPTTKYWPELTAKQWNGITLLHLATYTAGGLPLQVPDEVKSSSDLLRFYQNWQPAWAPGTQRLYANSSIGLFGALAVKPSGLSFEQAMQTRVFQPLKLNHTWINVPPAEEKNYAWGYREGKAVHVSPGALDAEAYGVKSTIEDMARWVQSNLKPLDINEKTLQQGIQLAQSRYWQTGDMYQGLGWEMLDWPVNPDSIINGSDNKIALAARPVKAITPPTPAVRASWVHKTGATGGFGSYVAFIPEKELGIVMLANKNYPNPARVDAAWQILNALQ
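AmpC in 20 mM phosphate buffer pH 7.0 was preincubated 15 min at room temperature with compounds. Nitrocefin (800 uM stock) was then added and hydrolysis followed at 480 nm every 20 s for 4 min.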
LT uptake inh: blocks cellular internalization of anthrax lethal toxin. Cells, anthrax lethal toxin internalization, FRET ratio (460/530). Potency, µM (titrated, usually from 40 µM), most hits filed as inhibitors. 70,000 tested, 0.67% active. AID 912; further: nearly all actives have a fitted effect of over 50% in size
AmpC inh det: inhibitors of E. coli AmpC beta-lactamase with detergent; P00811; purified AmpC, nitrocefin hydrolysis with detergent; Potency, µM (top dose mostly 28.7 µM); 71,000 tested, 0.09% active; AID 584; active means well fitted curve in the direction sought with a large enough effect; inconclusive means small, poorly fitted or top-dose-only effect
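E. coli AmpC (5.3 nM) in 20 mM phosphate pH 7.0 with 0.01% Triton X-100, preincubated 15 min RT with compound; nitrocefin (2 uL of 800 uM stock) hydrolysis followed by 480 nm absorbance every 20 s over 4 min.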
Of the large screens only hits and unclear results are named; the others gave an inactive call; [ ] = remark or other dose. The list is not random: actives were taken first. Their share in the collection is about 2.4%. Unless noted, the call rests on the fitted dose curve.

Cn1cc(C(=O)c2ccc(Cl)cc2)cc1-c1nc2ccccc2n1C	LT uptake inh 13µM
Fc1ccc(C(OCCN2CCN(CCCc3ccccc3)CC2)c2ccc(F)cc2)cc1	LT uptake inh inconclusive
Cn1cc(Cl)c(C(=O)N(Cc2ccccc2)c2ccccn2)n1	AmpC inh no det 4µM[single pt active]
COC(=O)[C@@]1(Cc2ccc(OC)cc2)[C@H]2c3cc(C(=O)N4CCCC4)n(Cc4nc5ccccc5[nH]4)c3C[C@H]2CN1C(=O)c1ccccc1	none
CN1CSC2=C(C#N)C(c3cccc(OCc4ccccc4)c3)CC(=O)N2C1 (configuration not stated)	AmpC inh no det 4µM[single pt active], LT uptake inh inconclusive
Cn1c(=O)oc2cc(S(=O)(=O)N3CCCC(C(=O)NCCN4CCOCC4)C3)ccc21 (configuration not stated)	AmpC inh no det 4µM[single pt active]
O=C(NCc1ccc2c(c1)OCO2)C1CCCN(S(=O)(=O)c2cccc3nonc23)C1 (configuration not stated)	AmpC inh no det 10µM[single pt active]
CN1CCN(C2=C(Cl)C(=O)N(c3cccc(Cl)c3)C2=O)CC1	none (no result: Prx2 Sm inh)
Cn1c(=O)oc2cc(S(=O)(=O)N3CCCC(C(=O)N4CCc5ccccc5C4)C3)ccc21 (configuration not stated)	LT uptake inh inconclusive
CO[C@H]1COC(=O)[C@H](C)COC(=O)[C@@H](OCc2ccccc2)/C=C\[C@@H]1C	none (no result: Prx2 Sm inh, AmpC inh no det, AmpC inh det)
c1ccc(CN2CCC3(CC2)SSC2(CCN(Cc4ccccc4)CC2)SS3)cc1	none
CC(CN(C)Cc1ccccc1)OC(=O)C1COc2ccccc2O1 (configuration not stated)	AmpC inh no det 4µM[single pt active]
CCOc1ccc(C2CC(c3ccccc3C)n3nc(N)nc3N2)cc1 (configuration not stated)	none
COc1ccc(-c2nc(NC(=O)c3cc(C(C)(C)C)nn3C)sc2C)cc1	LT uptake inh 5µM
CCOC(=O)c1cc2ccc(OC(=O)c3ccco3)cc2oc1=O	LT uptake inh inconclusive
C=C1C[C@@]23C[C@]1(O)CC[C@@H]2[C@]12C=C[C@@H](O)[C@@](C)(C(=O)O1)[C@@H]2[C@@H]3C(=O)O	LT uptake inh inconclusive
COc1ccc(C2=NOC(C(=O)Nc3cc(C)nn3-c3ccccc3)C2)cc1OC (configuration not stated)	AmpC inh no det 4µM[single pt active]
Cc1ncc(CO)c2cc(S(=O)(=O)c3ccc(F)cc3)c(=O)oc12	Prx2 Sm inh 17, AmpC inh no det 4µM[single pt active]
Cc1nn2cc(-c3ccc(Cl)cc3)nc2s1	none
CC12C=C(/C=C/C=C/c3ccco3)C(C)(C1)C(/C=C/c1ccco1)CC2=O (configuration not stated)	none (no result: Prx2 Sm inh, AmpC inh no det, AmpC inh det)
COc1ccc(S(=O)(=O)Cc2ccc(C(=O)N3CCN(Cc4ccccc4)CC3)o2)cc1	none
CC(=O)N1C2(C=CC1(C)C(=O)NCc1cc(F)cc(C(F)(F)F)c1)CCCCC2 (configuration not stated)	LT uptake inh inconclusive (no result: Prx2 Sm inh)
COCCNc1nc(C)nc2c1nc(-c1ccccc1)n2CCN1CCCC1	none (no result: Prx2 Sm inh)
O=C(CSc1nnc2c(n1)[nH]c1ccc(F)cc12)OCc1ccccc1	AmpC inh no det 10µM
Clc1ccc(-c2nnc(N3CCCC3)nn2)cc1	AmpC inh no det 10µM (no result: LT uptake inh)
CC(=O)c1cccc(NC2c3ccccc3C(=O)N2Cc2ccc3c(c2)OCO3)c1 (configuration not stated)	AmpC inh no det 4µM[single pt active]
COc1ccc(S(=O)(=O)Cc2ccc(C(=O)N3CCc4ccccc4C3)o2)cc1	AmpC inh no det 3.2µM[single pt active]
O=C(O)Cc1cccnc1	none
Cc1ccccc1CSc1nnc(C)c(=O)[nH]1	AmpC inh no det 4µM[single pt active]
CC1=NNC(=S)NCCCN2CCN(CCCNC(=S)NN=C(C)C=NNC(=S)NCCCN3CCN(CCCNC(=S)NN=C1)CC3)CC2	none
Cn1c(C(=O)NCCCN2CCCCCC2)cc2c(=O)n(C)c3ccccc3c21	LT uptake inh 4µM (no result: Prx2 Sm inh)
CCc1nccn1S(=O)(=O)c1ccc(C)c(C)c1	none
CN(C)c1ccc2c(c1)OC(N)=C(C#N)C2c1cccc(F)c1 (configuration not stated)	LT uptake inh 6.3µM (no result: Prx2 Sm inh)
O=C1CCc2cc(S(=O)(=O)NC(C(=O)NCc3cccnc3)c3ccccc3)ccc2N1 (configuration not stated)	AmpC inh no det 4µM[single pt active]
Cc1ccc2c(c1)NC(=O)C(CC(=O)NCCCN1CCCCC1)O2 (configuration not stated)	none
CC1(C(=O)NC2CCCC2)CCC(=O)N1Cc1cccs1 (configuration not stated)	none
Cc1ccc(CCNC(=O)CC2Oc3ccc(C)cc3NC2=O)cc1 (configuration not stated)	AmpC inh no det 4µM[single pt active]
O=C1NC(=O)[C@]2(Cc3ccccc3N3CCN(c4ccccc4)CC32)C(=O)N1Cc1ccccc1 (some centres not stated)	AmpC inh no det 10µM[single pt active] (no result: LT uptake inh)
COC(=O)[C@@H]1C[C@H]1[C@@H](NC(C)=O)c1ccccc1	none
O=C(O)CCn1cnc2c(=S)nc[nH]c21	none
COc1ccc(Cn2c(=O)[nH]c3cc(C(=O)NCc4ccc5c(c4)OCO5)ccc3c2=O)cc1	AmpC inh no det 13µM[single pt active]
CCOC(=O)c1ccc(N2CSC3=C(C#N)C(c4cccs4)CC(=O)N3C2)cc1 (configuration not stated)	AmpC inh no det 2.5µM
CN1CCN(CCNC(=O)c2cc3c(=O)n(C)c4ccccc4c3n2C)CC1	AmpC inh no det 4µM[single pt active], LT uptake inh inconclusive
N#Cc1c(NC(=O)CSc2ncnc3sccc23)oc(-c2ccco2)c1-c1ccco1	AmpC inh no det 7.9µM, LT uptake inh inconclusive
COc1cc2ccc(=O)oc2c(O)c1OCC=C(C)C	LT uptake inh inconclusive
O=[N+]([O-])c1cc(C(F)(F)F)cc([N+](=O)[O-])c1Cl	none (no result: Prx2 Sm inh)
C=CC(C)(C)c1[nH]c2ccccc2c1C1=C(O)C(=O)C(c2c[nH]c3c(CC=C(C)C)cccc23)=C(O)C1=O	AmpC inh no det inconclusive, LT uptake inh 25µM, AmpC inh det inconclusive
C=CC1=C(C(=O)O)N2C(=O)[C@@H](NC(=O)/C(=N\OCC(=O)O)c3csc(N)n3)[C@@H]2SC1	AmpC inh no det 0.32µM, AmpC inh det 0.2µM
Nc1cc2c(nc3c4ccccc4c(N)cc3[n+]2-c2cccc3ccccc23)c2ccccc12 (tested in a mixture with another compound)	LT uptake inh inconclusive
N[C@@](CCc1ccccc1)(C(=O)O)c1ccccc1	none
OC(Cc1ccccc1)(Cc1ccccc1)c1ccccc1	none
CCCCCCNC(=O)c1c(O)c2ccccc2[nH]c1=O	AmpC inh no det 13µM
[Cu].[O-]/N=C1/C(=[OH+])Nc2ccccc21.[O-]Nc1c(O)[nH]c2ccccc12	none
CN(C)CC(C(=O)c1ccccc1)c1ccccc1 (configuration not stated)	LT uptake inh 10µM
COc1cc(S(=O)(=O)NCc2ccc3c(c2)OCO3)ccc1Cl	LT uptake inh inconclusive

Assay outcomes as filed in PubChem BioAssay.
